# A selection: hits, their analogues and other compounds. The true share with any hit is near 4.1%.
# RecA splice inh: Mtb RecA intein splicing inhibitors, primary screen, biochemical, fluorescence, HTS; inhibition, % (test concentration not listed); AID 2221, 2009; actives 0.75% (n = 290,000); cell-free RecA intein splicing; in the data active = inhibition above about 30%;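 also: 0% = vehicle wells and 100% = reference inhibitor control wells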
# Mtb UGM inh: M. tuberculosis UGM enzyme inhibitors, primary screen, biochemical, fluorescence polarization, single point; UDP-galactopyranose mutase (Mycobacterium tuberculosis (strain ATCC 25618 / H37Rv)), …; purified UGM, fluorescence polarization probe displacement; inhibition, % at 10 µM; actives 0.06% (n = 320,000); AID 504406, 2011; in the data active = inhibition above about 10%, passing the limit was not always enough
# Rv3671c protease: Rv3671c serine protease inhibitors, primary screen, biochemical, fluorescence polarization, M. tuberculosis H37Rv | inhibition, % at 5.96 µM | P9WHR9 | AID 2606, 2010 | actives 0.048% (n = 320,000); in the data active = inhibition above about 38%;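 also: extracellular domain of Rv3671c used as enzyme; 0% = enzyme with DMSO and 100% = no enzyme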
# Target sequence (P9WHR9 whole entry, looked up, the tested form may be a part): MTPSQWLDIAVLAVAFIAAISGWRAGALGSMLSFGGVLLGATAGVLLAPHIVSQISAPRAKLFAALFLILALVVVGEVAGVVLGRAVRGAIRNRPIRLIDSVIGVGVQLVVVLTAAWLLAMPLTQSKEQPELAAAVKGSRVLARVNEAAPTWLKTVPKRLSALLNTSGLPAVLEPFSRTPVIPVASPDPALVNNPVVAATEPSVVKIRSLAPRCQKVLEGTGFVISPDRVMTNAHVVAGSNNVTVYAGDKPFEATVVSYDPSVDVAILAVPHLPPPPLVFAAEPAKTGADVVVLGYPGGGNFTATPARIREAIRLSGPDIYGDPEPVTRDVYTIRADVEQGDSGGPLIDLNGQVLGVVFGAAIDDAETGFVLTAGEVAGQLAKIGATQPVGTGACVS
# BH1578 lux ind: inducers of Vibrio cholerae quorum light production without autoinducers, primary screen, BH1578 luxS cqsA deficient, single point; activation, % at 18.7 µM; actives 0.16% (n = 350,000); V. cholerae BH1578 lux reporter, luminescence, 6 h; in the data active = activation mostly above about 9.7%, no sharp cut-off
# Mtb FBA inh: Mtb FBA enzyme inhibitors, primary screen, biochemical, fluorescence, strain H37Rv. actives 2.3% (n = 360,000). purified M. tuberculosis FBA, fluorescence read-out. AID 588726, 2011. inhibition, % at 1 µM. Fructose-bisphosphate aldolase (Mycobacterium tuberculosis (strain ATCC 25618 / H37Rv)), …;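 also: 0% = vehicle and 100% = reference inhibitor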
# GDH-TPI counter-1: GDH-TPI coupling enzyme inhibitors, primary screen, artefact control for M. tuberculosis FBA inhibitor project, biochemical, absorbance, full deck | GDH-TPI coupled enzyme counterscreen, NADH absorbance | inhibition, % at 4.8 µM | actives 1.2% (n = 360,000); in the data active = inhibition above about 30%;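 also: 0% = DMSO wells and 100% = wells lacking the enzyme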
# Mtb FBA inh conf: M. tuberculosis aldolase blockers, biochemical, fluorescence, strain H37Rv, confirmation | shares compounds with Mtb FBA inh | purified M. tuberculosis FBA, fluorescence read-out | inhibition, % at 1 µM | actives 78% (n = 5,600);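 also: 0% = vehicle wells and 100% = reference inhibitor wells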
# GDH-TPI counter-2: GDH-TPI coupling enzyme inhibitors, artefact control for M. tuberculosis FBA inhibitor project, biochemical, fluorescence, high throughput; GDH-TPI coupled enzyme counterscreen; AID 652141, 2013; shares compounds with Mtb FBA inh; actives 81% (n = 5,600); inhibition, % at 1 µM; in the data active = inhibition above about 10%
# GDH-TPI DR: GDH-TPI coupling enzyme inhibitors, dose response, artefact control for M. tuberculosis FBA inhibitor project, biochemical, fluorescence, IC50. shares compounds with Mtb FBA inh. GDH-TPI coupled enzyme assay, artifact counterscreen. IC50, µM. actives 79% (n = 170). AID 652145, 2013; call rule not given here
# Starred values were filed as active, the others as inactive; i = inactive; / = not tested or not shown; + = active, no number. Rule as the data show it, unless noted: active = inhibition above about 27%; inactive = the rest.
SMILES,RecA splice inh,Mtb UGM inh,Rv3671c protease,BH1578 lux ind,Mtb FBA inh,GDH-TPI counter-1,Mtb FBA inh conf,GDH-TPI counter-2,others
COC(=O)C1(C)CCc2c(ccc3ccccc23)C1=O (stereo unspecified),/,/,/,/,35*,/,56*,47*,
CC1C(=O)N(Cc2cn(CCC3OCCO3)nn2)CCS(=O)(=O)N1Cc1ccc(-c2ccc(Cl)c(Cl)c2)cc1 (stereo unspecified),/,/,/,0,-1,-13,/,/,
O=C(C(=NNc1ccccc1)C(=S)Nc1ccccc1)c1ccccc1,/,/,/,/,-6,/,/,/,
CN1OC[C@@H]2CN3C(=O)N(c4cccc5ccccc45)c4ccccc4[C@@H]3C[C@@H]21,/,/,/,/,0,/,/,/,
CC1(C)C(=O)NCCN1C(=O)CC1C(=O)NCCN1Cc1cccc(C(F)(F)F)c1 (stereo unspecified),0,-1,-4,i,7,8,/,/,
Cc1c(OCC(=O)NCCCN2CCOCC2)ccc2c3c(c(=O)oc12)CCC3,3,-1,3,0,15,-3,/,/,
CC(C)(O)c1cc2ccc(C#Cc3ccsc3)cc2c(=O)o1,/,1,-18,i,50*,9,32*,31*,
COc1ccc(-c2nn(-c3ccccc3)cc2N)cc1,7,0,-6,0,93*,6,+,+,
Cc1ccc(-n2c(-c3cccs3)nc3ccccc3c2=O)cc1,-3,1,-1,0,1,22,/,/,
O=C(C1CCCCC1)N1CCC2CC1c1cc(Cl)ccc12 (stereo unspecified),/,/,/,0,2,-4,/,/,
Cc1nnc(SCC(=O)Nc2cccc(Cl)c2)n1CC1CCCO1 (stereo unspecified),-1,0,4,0,1,11,/,/,
CCOC(=O)C1=C(COC(=O)/C=C/c2ccc(SC)cc2)NC(=O)NC1C (stereo unspecified),-1,0,-8,-1,40*,19,35*,23*,
CCOc1cc2c(C#N)c(N3CCNCC3)nc(N)c2c(N)n1,4,-1,7,i,40*,10,151*,125*,
O=C(Nc1ccccc1SCC1CSc2nc3ccccc3c(=O)n21)c1cccc(Cl)c1 (stereo unspecified),-1,3,-2,i,59*,-1,85*,79*,
COC(=O)c1ccc2c(c1)c(C#Cc1ccccc1)c(-c1ccccc1)n2C,/,/,/,i,40*,-5,-5,0,
CCCN(CCC)CCNC(=O)c1cn(C)c(=O)c2c1c1ccccc1n2C,-1,/,/,0,18,4,/,/,
COc1ccc([N+](=O)[O-])c(O)c1C(C)=O,/,/,/,-4,-1,9,/,/,
CC(C)c1ccc(-n2nc3ccc(N)cc3n2)cc1,-4,1,1,0,71*,3,101*,67*,
Cc1oc(C)c(C(=O)Nc2ccc(CC(=O)O)cc2)c1C(=O)Nc1ccc(CC(=O)O)cc1,0,7,4,3,48*,-3,13,-5,GDH-TPI DR=>10
O=C(c1ccc2c3c(cccc13)CC2)C1CCCN(CC2CC2)C1 (stereo unspecified),-16,0,3,0,33*,8,6,-2,
Cc1ccnc(SCC(=O)NC2CCCCCC2)n1,1,2,7,-2,0,6,/,/,
CC(C)(C)OC(=O)N[C@@H](Cc1ccccc1)c1nnc(S(=O)(=O)Cc2ccccc2)o1,/,3,0,/,/,/,/,/,
O=C1N=C(N2CCCCC2)S/C1=C\c1ccc(Cl)cc1,3,-1,1,i,-1,28,/,/,
COCC(=O)Nc1nc2n(n1)C(c1ccccc1)CC(c1ccc(OC)cc1)N2 (stereo unspecified),-150,1,5,-1,54*,6,50*,31*,
COc1cc(C(=O)N(C)CCOc2ccc(C)cc2)ccc1OC1CCN(C(C)=O)CC1,0,0,0,1,-1,-1,/,/,
SMILES,RecA splice inh,Mtb UGM inh,Rv3671c protease,BH1578 lux ind,Mtb FBA inh,GDH-TPI counter-1,Mtb FBA inh conf,GDH-TPI counter-2,others
Cc1ccc2nc(-c3cccc(S(=O)(=O)N(C)C)c3)cn2c1,-2,-5,2,i,5,4,/,/,
Cc1c(C(=O)Nc2ccc(Cl)cc2)c2ccccn2c1CCc1ccncc1,0,-2,-6,0,32*,8,12,1,GDH-TPI DR=0.97*
Cc1ccn2c(C=O)c(-c3ccc(F)cc3)c(C=O)c2c1,/,-1,-6,-1,-2,10,/,/,
O=c1oc(CCCO)cc2ccc(C#Cc3ccsc3)cc12,/,3,-19,-4,57*,1,87*,73*,
COc1ccccc1NC(=O)NCC1(N(C)C)CCCCC1,-3,1,1,0,2,-6,/,/,
CCOC(=O)C(=CNc1cc(C)ccc1[N+](=O)[O-])C(=O)OCC,1,0,-6,0,-3,10,/,/,
COc1cccc(-c2c(NC(=O)c3ccco3)oc3ccccc3c2=O)c1,-3,3,-1,0,0,24,/,/,
Cc1ccc2cc(C#N)c(NCCCNC(=O)C3CCCO3)nc2c1 (stereo unspecified),/,0,0,-1,51*,-2,92*,86*,
O=C(CCc1ccccc1)NNC(=O)c1cc(Cl)ccc1O,8,2,-1,i,35*,9,0,-3,
CCn1c(SCC(=O)N2CCCCC2)nc2c(c1=O)SCC2,-1,0,-7,-3,3,6,/,/,
O=C(c1cc(COc2cccc3cnccc23)on1)N1CCCC(CCCO)C1 (stereo unspecified),4,1,-3,0,30*,4,192*,132*,
N=c1c(C(=O)NCc2ccc(F)cc2)cc2c(=O)n3ccccc3nc2n1Cc1cccnc1,i,3,2,-1,102*,11,152*,116*,
O=C(Nc1cccc2ccccc12)N1CCN(c2ncccn2)CC1,0,0,0,-4,50*,7,+,+,
